Data from PubChem BioAssay (EPA / NIEHS).
Activity calls are given as the source filed them. Rule for the calls: active = hit-call score of the fitted dose curve at least 0.9, where 1 is the maximum; inactive = score below 0.9.

read-out: TIMP metallopeptidase inhibitor 2 (TIMP2), TIMP2 (gene 7077); assay: BSK_KF3CT_TIMP2: BioMAP Diversity Plus: KF3CT Assay for TIMP metallopeptidase inhibitor 2 (TIMP2) Biomarker Activity (AID 2283071); conditions: primary human keratinocytes with fibroblasts; actives raise or lower the signal
Experimental: BSK_KF3CT is a cell-based, multiplexed-readout assay that uses keratinocytes and foreskin fibroblasts, a human skin primary cell co-culture, with measurements taken at 24 hours after chemical dosing in a 96-well plate.BSK_KF3CT_TIMP2 is an assay component measured in the BSK_KF3CT assay. It measures TIMP-2 antibody related to regulation of gene expression using ELISA technology.Data from the assay component BSK_KF3CT_TIMP2 was analyzed into 1 assay endpoint. This assay endpoint, BSK_KF3CT_TIMP2, was analyzed with bidirectional fitting relative to DMSO as the negative control and baseline of activity. Using a type of binding reporter, gain or loss-of-signal activity can be used to understand changes in the signaling as they relate to the gene TIMP2. Furthermore, this assay endpoint can be referred to as a primary readout, because this assay has produced multiple assay endpoints where this one serves a signaling function. To generalize the intended target to other relatable targets, this assay endpoint is annotated to the protease inhibitor intended target family, where the subfamily is metalloproteinase inhibitor.
The levels of cell surface (or secreted, indicated by the prefix "s") biomarker endpoints were measured by ELISA. Overt cytotoxicity to cells in confluent adherent cultures (all systems other than the BT system) was assessed by measuring total protein levels using sulforhodamine B (SRB) staining in parallel cultures at the time of biomarker measurements, indicated as SRB endpoints. For proliferation assays for adherent cell types, individual cell types are cultured at sub-confluence and relative cell numbers quantified by SRB staining at time points optimized for each system (48 h: 3C and CASM3C systems; 72 h: BT and HDF3CGF systems; 96 h: SAg system). SRB was performed by staining cells with 0.1% SRB after fixation with 10% TCA and reading wells at 560 nm.Viability and proliferation of PBMC (T cells) was quantified by Alamar Blue reduction for the SAg and BT systems. For PBMC viability (referred to as PBMC Cytotoxicity within the assay endpoint names), cells were plated (75,000/well in a 96-well plate) and then chemical samples added for 1 h before addition of activators, SEB and TSST-1 (20 ng/mL final concentration each). Cells were incubated for 90 h. Then, Alamar Blue (20 uL/well) (Invitrogen, Cat DAL1100) was added for 6 h, and the plates were read with a fluorescence microplate reader at 546/580 nm (excitation/emission). For PBMC proliferation, cells were plated and activated as above but incubated for only 16 h prior to addition of Alamar Blue. Plates were read after 6 h.

Row | SMILES | outcome | AC50
1 | O=C(O)c1cc(N=Nc2ccc(S(=O)(=O)Nc3ccccn3)cc2)ccc1O | inactive | 
2 | CCC(C)(C)C(=O)O[C@H]1C[C@@H](C)C=C2C=C[C@H](C)[C@H](CC[C@@H]3C[C@@H](O)CC(=O)O3)[C@H]21 |  | 30.8 µM (active)
3 | COc1ccc2sc(C(=O)Nc3nnn[nH]3)c(OC(C)C)c2c1 |  | 19.9 µM (active)
4 | Cn1c(=O)c2c(ncn2C)n(C)c1=O | inactive | 
5 | O=c1[nH]c2ccc(S(=O)CCN3CCC(Cc4ccc(F)cc4)CC3)cc2o1 (stereo not given) | inactive | 
6 | CC(C)=CCC/C(C)=C\CO | inactive | 
7 | COCCOCCOCCOC | inactive | 
8 | CC(C)(O)c1coc(S(=O)(=O)NC(=O)Nc2c3c(cc4c2CCC4)CCC3)c1 | inactive | 
9 | COc1ccc(/C=C/S(=O)(=O)NC(=O)c2ccc(C)cc2Cl)cc1 | inactive | 
10 | O=C(NS(=O)(=O)/C=C/c1ccccc1)c1ccc(F)cc1Cl |  | 20 µM (active)
11 | Fc1ccccc1[C@@H](F)COC1CCC(Nc2ncnc3[nH]ncc23)CC1 (stereo not given in full) | inactive | 
12 | CCOCCO | inactive | 
13 | O=C(OC[C@H]1O[C@@H](OC(=O)c2cc(O)c(O)c(OC(=O)c3cc(O)c(O)c(O)c3)c2)[C@H](OC(=O)c2cc(O)c(O)c(OC(=O)c3cc(O)c(O)c(O)c3)c2)[C@@H](OC(=O)c2cc(O)c(O)c(OC(=O)c3cc(O)c(O)c(O)c3)c2)[C@@H]1OC(=O)c1cc(O)c(O)c(OC(=O)c2cc(O)c(O)c(O)c2)c1)c1cc(O)c(O)c(OC(=O)c2cc(O)c(O)c(O)c2)c1 |  | 2.92 µM (active)
14 | CC(C)=CCC/C(C)=C/CO | inactive | 
15 | CCCN(C1CCN(C(=O)C2CCNCC2)CC1)[C@@H]1CCc2ccc(OC)cc2C1 | inactive | 
16 | Clc1nc(Cl)c(Cl)c(Cl)c1Cl | inactive | 
17 | CCN(C(=O)c1cc(C)cc(OC[C@H](C)Nc2ccncc2)c1)C(C)C | inactive | 
18 | Nc1ccc(Nc2ccccc2)cc1 | inactive | 
19 | CC(C)CCO | inactive | 
20 | COCCOc1cc2cc(C(=O)NC3CCN(C(C)C)CC3)n(CC(=O)Nc3ccc(Cl)cn3)c2cn1 | inactive | 

Row | SMILES | outcome | AC50
21 | O=C1OC(=O)C2C3C=CC(C3)C12 (stereo not given) | inactive | 
22 | CN(C)c1ccc(Cc2ccc(N(C)C)cc2)cc1 | inactive | 
23 | NC(=O)NO | inactive | 
24 | CC(C)=CCCC(C)=CC=O | inactive | 
25 | O=C1CCCCCN1 | inactive | 
26 | CCCCC(CC)COC(=O)CCCCCCCCC(=O)OCC(CC)CCCC (stereo not given) | inactive | 
27 | Nc1cccc(N)c1 | inactive | 
28 | CCCCCCCCCCCCCCCO | inactive | 
29 | CCCC(=O)OCC | inactive | 
30 | Oc1ccc2c(c1)-c1ccccc1C2 | inactive | 
31 | Cn1c(=O)cc(Oc2ccc(F)cc2F)c2cnc(NCC(C)(C)O)nc21 | inactive | 
32 | CC(=O)c1ccc2c(c1)[C@H](NC(=O)c1ccc(F)cc1)[C@@H](O)C(C)(C)O2 | inactive | 
33 | CC(=O)OC[C@H]1O[C@@](COC(C)=O)(O[C@H]2O[C@H](COC(C)=O)[C@@H](OC(C)=O)[C@H](OC(C)=O)[C@H]2OC(C)=O)[C@@H](OC(C)=O)[C@@H]1OC(C)=O | inactive | 
34 | Cc1ccc(S(=O)(=O)O)cc1C | inactive | 
35 | CCc1cc(SCc2sc(-c3ccc(C(F)(F)F)cc3)nc2CN2CCN(c3ccc(OC)cc3)CC2)ccc1OCC(=O)O |  | 7.31 µM (active)
36 | CC[C@H]1OC(=O)[C@H](C)[C@@H](O[C@H]2C[C@@](C)(OC)[C@@H](O)[C@H](C)O2)[C@H](C)[C@@H](O[C@@H]2O[C@H](C)C[C@H](N(C)C)[C@H]2O)[C@](C)(O)C[C@@H](C)C(=O)[C@H](C)[C@@H](O)[C@]1(C)O | inactive | 
37 | On1ccccc1=S |  | 11.6 µM (active)
38 | CCNc1ccccc1 | inactive | 
39 | CC1(C)C(=O)N(Br)C(=O)N1Br | inactive | 
40 | Cc1ccc(C)c(O)c1 | inactive | 
